Results as given in PubChem BioAssay (NCI).
The panel holds about 83,000 compounds, 20% with a hit somewhere; the sample as a whole holds those more often.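 Activity criterion: percent growth below 10, measured after cells in 96-well plates were exposed to a single compound concentration for 48 hours.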 Active and inactive are the calls of the source.

What was measured:
Assay in all cases: NCI-60 one-dose screen, 48 h (100 = growth as untreated, 0 = no growth, -100 = all killed)
Settings in all cases: 10 µM unless noted
DU-145 prostate = test system: DU-145 prostate
K-562 leukemia = test system: K-562 leukemia
MALME-3M melanoma = test system: MALME-3M melanoma
MDA-MB-231 breast = test system: MDA-MB-231 breast
RXF 393 renal = test system: RXF 393 renal
SF-268 CNS = test system: SF-268 CNS
SF-295 CNS = test system: SF-295 CNS
SF-539 CNS = test system: SF-539 CNS
UACC-257 melanoma = test system: UACC-257 melanoma
M14 melanoma = test system: M14 melanoma

Measured: growth

C=C(C)[C@@H]1CC[C@]2(C(=O)NCCCO)CC[C@]3(C)[C@H](CC[C@@H]4[C@@]5(C)CCCNC(C)(C)[C@@H]5CC[C@]43C)[C@@H]12
inactive: DU-145 prostate 89.1% | MDA-MB-231 breast 49% | RXF 393 renal 58.2% | SF-268 CNS 77.9% | SF-295 CNS 89.3% | SF-539 CNS 70.4% | M14 melanoma 33.7%
active: K-562 leukemia 3.26% | MALME-3M melanoma -74.4% | UACC-257 melanoma -44.2%

COc1ccc2c(c1)OC13Oc4cc(OC)ccc4C=C1CCCCC3=C2
inactive: DU-145 prostate 104% | K-562 leukemia 88.7% | MALME-3M melanoma 97.9% | MDA-MB-231 breast 93.8% | RXF 393 renal 87.5% | SF-268 CNS 90.7% | SF-295 CNS 96.8% | SF-539 CNS 98.4% | UACC-257 melanoma 78.6% | M14 melanoma 90.4%

O=[N+]([O-])c1ccc(Oc2ccc(-c3ccccc3)cc2)cc1
inactive: DU-145 prostate 97.5% | K-562 leukemia 70.8% | MALME-3M melanoma 109% | MDA-MB-231 breast 88.5% | RXF 393 renal 102% | SF-268 CNS 94.5% | SF-295 CNS 89.4% | SF-539 CNS 94.7% | UACC-257 melanoma 98.1% | M14 melanoma 98.3%

CN(C)CCCn1c2c(c3cc(-c4cccc(S(N)(=O)=O)c4)ccc3c1=O)C(=O)c1ccccc1-2
inactive: DU-145 prostate 67.9% | K-562 leukemia 33.1% | MALME-3M melanoma 67.1% | MDA-MB-231 breast 94.4% | RXF 393 renal 85.1% | SF-268 CNS 51.6% | SF-295 CNS 50.6% | SF-539 CNS 80.9% | UACC-257 melanoma 97.4% | M14 melanoma 62.7%

C=C(C)[C@@H]1CC[C@]2(C(=O)O)CC[C@]3(C)[C@H](CC[C@@H]4[C@@]5(C)C[C@@H](CC#Cc6ccc(Cl)cc6)C(=O)C(C)(C)[C@@H]5CC[C@]43C)[C@@H]12
inactive: DU-145 prostate 39.4% | K-562 leukemia 28.8% | MALME-3M melanoma 21.2% | RXF 393 renal 62.4% | SF-268 CNS 74.1% | SF-295 CNS 41.3% | SF-539 CNS 57% | UACC-257 melanoma 75.6%
active: MDA-MB-231 breast 6.05% | M14 melanoma 1.24%

COc1cc(/C=C/C(=O)c2cccs2)ccc1OCc1ccc(Cl)nc1
inactive: DU-145 prostate 47.7% | K-562 leukemia 41.3% | MALME-3M melanoma 81.9% | MDA-MB-231 breast 82.8% | RXF 393 renal 94.9% | SF-268 CNS 85.1% | SF-295 CNS 105% | SF-539 CNS 91% | UACC-257 melanoma 91.3% | M14 melanoma 82%

O=C(O)c1ccc(-n2cc(/C=N/Nc3ccc(Cl)cc3Cl)c(-c3ccccc3)n2)cc1
inactive: DU-145 prostate 93.6% | K-562 leukemia 87.8% | MALME-3M melanoma 92.3% | MDA-MB-231 breast 81.7% | RXF 393 renal 97.9% | SF-268 CNS 81.8% | SF-295 CNS 74.7% | SF-539 CNS 82% | UACC-257 melanoma 116% | M14 melanoma 88.1%

COc1ccc(C2N(c3cc(OC)c(OC)c(OC)c3)C(=O)C2(F)F)cc1F (stereo not given)
inactive: DU-145 prostate 25.2% | K-562 leukemia 10.5% | MALME-3M melanoma 64.1% | MDA-MB-231 breast 54% | RXF 393 renal 49.4% | SF-268 CNS 52.9% | SF-295 CNS 48.3% | SF-539 CNS 21.6% | UACC-257 melanoma 50% | M14 melanoma 24.2%

[2H]c1nc(Nc2ncc3cc(C(=O)N(C)C)n(C4CCCC4)c3n2)c([2H])c([2H])c1N1C([2H])([2H])C([2H])([2H])NC([2H])([2H])C1([2H])[2H]
inactive: DU-145 prostate 88.4% | K-562 leukemia 53.2% | MALME-3M melanoma 62.4% | MDA-MB-231 breast 51% | RXF 393 renal 62.9% | SF-268 CNS 75.3% | SF-295 CNS 72.1% | SF-539 CNS 71.5% | UACC-257 melanoma 60% | M14 melanoma 70.7%

CCCCCCCc1n(Cc2ccc3ccccc3c2)c2ccccc2[n+]1Cc1ccc2ccccc2c1
active: DU-145 prostate -94.7% | K-562 leukemia -67.3% | MALME-3M melanoma -67.2% | MDA-MB-231 breast -81.2% | RXF 393 renal -72.1% | SF-268 CNS -74.9% | SF-295 CNS -92% | SF-539 CNS -88.9% | UACC-257 melanoma -76.5% | M14 melanoma -72%

COc1c(O)cc2oc3cc(O[C@@H]4OC(C)[C@@H](O)[C@H](O)C4O)c(CC=C(C)C)c(O)c3c(=O)c2c1CC=C(C)C (stereo not given in full)
inactive: DU-145 prostate 103% | K-562 leukemia 74.3% | MALME-3M melanoma 103% | MDA-MB-231 breast 89.5% | RXF 393 renal 103% | SF-268 CNS 92.7% | SF-295 CNS 93.3% | SF-539 CNS 99% | UACC-257 melanoma 104% | M14 melanoma 99.8%

O=C(O)COc1ccc2c(=O)c3sc4c(=O)c5ccccc5c(=O)c4c3c(=O)c2c1
inactive: K-562 leukemia 24.9% | MDA-MB-231 breast 45.2% | RXF 393 renal 49.3% | SF-268 CNS 44.7%
active: DU-145 prostate -89.6% | MALME-3M melanoma -75.4% | SF-295 CNS -97% | SF-539 CNS -45.7% | UACC-257 melanoma -3.61% | M14 melanoma -95.6%

O=S(=O)(O)c1ccc(N=NSc2ccc3ccccc3c2)cc1
inactive: DU-145 prostate 103% | K-562 leukemia 118% | MALME-3M melanoma 92.3% | MDA-MB-231 breast 102% | RXF 393 renal 117% | SF-268 CNS 98.8% | SF-295 CNS 97.4% | SF-539 CNS 100% | UACC-257 melanoma 113% | M14 melanoma 92.9%

CCCn1c(N)c(C(N)=O)sc1=S
inactive: DU-145 prostate 117% | K-562 leukemia 119% | MALME-3M melanoma 105% | MDA-MB-231 breast 99.8% | RXF 393 renal 125% | SF-268 CNS 97.2% | SF-295 CNS 115% | SF-539 CNS 109% | UACC-257 melanoma 109% | M14 melanoma 103%

C=C(C)[C@@H]1CC[C@]2(C(=O)OCCOCCOCC[P+](c3ccccc3)(c3ccccc3)c3ccccc3)CC[C@]3(C)[C@H](CC[C@@H]4[C@@]5(C)CC[C@H](OC(=O)C(Cl)Cl)C(C)(C)[C@@H]5CC[C@]43C)[C@@H]12
inactive: DU-145 prostate 15.5%
active: K-562 leukemia -20.9% | MALME-3M melanoma -82.9% | MDA-MB-231 breast -46.7% | RXF 393 renal -81.7% | SF-268 CNS 4.59% | SF-295 CNS -82.1% | SF-539 CNS -20.2% | UACC-257 melanoma -27.9% | M14 melanoma -80.9%

Nc1ccc2c(c1)C(=O)C(=O)c1c-2nc2ccccn12
active: DU-145 prostate -91.1% | K-562 leukemia 1.75% | MALME-3M melanoma -98.7% | MDA-MB-231 breast -7.84% | SF-295 CNS -67.6% | SF-539 CNS -32.9% | UACC-257 melanoma -67.9% | M14 melanoma -91.1%
inactive: RXF 393 renal 29% | SF-268 CNS 26.6%

CC(=O)Oc1ccc(O)cc1
inactive: DU-145 prostate 102% | K-562 leukemia 96.7% | MALME-3M melanoma 102% | MDA-MB-231 breast 95.4% | RXF 393 renal 115% | SF-268 CNS 98.8% | SF-295 CNS 101% | SF-539 CNS 101% | UACC-257 melanoma 83% | M14 melanoma 98.3%

N#Cc1ccc(N2Cc3cc(Cl)ccc3OC3=C2C(=O)N(Cc2ccccc2)C3=O)cc1
inactive: SF-295 CNS 69.4%
active: DU-145 prostate -75.7% | K-562 leukemia -22.3% | MALME-3M melanoma -64.4% | MDA-MB-231 breast -15.9% | RXF 393 renal -79.8% | SF-268 CNS -43.3% | SF-539 CNS -60.3% | UACC-257 melanoma -56.1% | M14 melanoma -35.7%

COC(=O)c1nc(-c2ccccc2)oc1S(=O)(=O)n1nc(C)cc1N
inactive: DU-145 prostate 92.5% | MDA-MB-231 breast 92.7% | RXF 393 renal 104% | SF-268 CNS 83.2% | SF-295 CNS 95.4% | SF-539 CNS 76.1% | UACC-257 melanoma 83.3% | M14 melanoma 67.1%
active: K-562 leukemia 3.02% | MALME-3M melanoma -37.1%

CCOC(=O)C1CCN(S(=O)(=O)/N=C2/NC(=O)NC2=C(Cl)Cl)CC1
inactive: DU-145 prostate 25.7% | RXF 393 renal 83.8% | SF-268 CNS 11.2% | SF-295 CNS 17.4% | UACC-257 melanoma 19.9%
active: K-562 leukemia -15.7% | MALME-3M melanoma -60% | MDA-MB-231 breast 9.62% | SF-539 CNS -4.27% | M14 melanoma -22.4%

CCN1CCN(c2ccc(NC(=O)Nc3nc4ccc(-c5ccccc5OC)cc4s3)cc2)CC1
active: DU-145 prostate -84.4% | K-562 leukemia -67.4% | MALME-3M melanoma -80.3% | MDA-MB-231 breast -74% | RXF 393 renal -74.2% | SF-268 CNS -59.4% | SF-295 CNS -79.9% | SF-539 CNS -82.6% | UACC-257 melanoma -71.9% | M14 melanoma -70.1%

NS(=O)(=O)c1ccc(-n2nc(-c3ccccc3)ccc2=O)cc1
inactive: DU-145 prostate 109% | K-562 leukemia 89.3% | MALME-3M melanoma 82.5% | MDA-MB-231 breast 108% | RXF 393 renal 125% | SF-268 CNS 106% | SF-295 CNS 260% | SF-539 CNS 95.3% | UACC-257 melanoma 111% | M14 melanoma 118%
